CBFb RUNX1 block: CBF-beta/RUNX1 interaction disruption | Q01196+Q13951 | AlphaScreen CBFb-His/RUNX1-biotin binding, biochemical | Potency, µM (titrated, usually from 59.8 µM), for the others: at the highest dose activity, negative = inhibition, most hits filed as inhibitors | 230,000 tested, under 10 active; note: % of control where 0% means no effect
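Compounds were screened at multiple concentrations against a preformed CBF-beta(His)/RUNX1(biotin) complex (30 nM of each) for 15 min at room temperature, followed by 90 min with nickel and streptavidin beads and AlphaScreen reading.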
KCNH2 3.1 block: KCNH2 3.1 (human) potassium channel inhibition. U2OS KCNH2 3.1, thallium flux FluxOr; hits give low values. activity change, % (tested at about 1.8 µM). AID 720553. 340,000 tested, 0.95% active;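 active = maximum activity change below -70%; inconclusive = maximum activity change from -70% to -50%; inactive = maximum activity change above -50%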;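 note: thallium influx rate constant from kinetic fluorescence after stimulation buffer; % is set by controls: 0 for no effect and ±100 for the full control effect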
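Kinetic fluorescence (2 min after stimulation buffer) measures Tl+ influx through KCNH2 3.1 expressed by viral transduction in U2OS cells; the rate constant is normalized against DMSO controls serving as positive and negative references.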
PLK1 PBD inh: PLK1 (human) polo-box domain binding inhibition; P53350; Plk1 PBD binding of FITC phosphopeptide, fluorescence polarization; Potency, µM, for the others: max response, negative = inhibition, hits mostly inhibitors; 360,000 tested, 2.8% active; AID 720504; note: potency is the fitted concentration of half-maximal effect; series mostly up to about 57 µM; % is set by controls: 0 for no effect and ±100 for the full control effect; nearly all actives have a fitted effect of over 65% in size
Target sequence (P53350 whole entry, looked up, the tested form may be a part): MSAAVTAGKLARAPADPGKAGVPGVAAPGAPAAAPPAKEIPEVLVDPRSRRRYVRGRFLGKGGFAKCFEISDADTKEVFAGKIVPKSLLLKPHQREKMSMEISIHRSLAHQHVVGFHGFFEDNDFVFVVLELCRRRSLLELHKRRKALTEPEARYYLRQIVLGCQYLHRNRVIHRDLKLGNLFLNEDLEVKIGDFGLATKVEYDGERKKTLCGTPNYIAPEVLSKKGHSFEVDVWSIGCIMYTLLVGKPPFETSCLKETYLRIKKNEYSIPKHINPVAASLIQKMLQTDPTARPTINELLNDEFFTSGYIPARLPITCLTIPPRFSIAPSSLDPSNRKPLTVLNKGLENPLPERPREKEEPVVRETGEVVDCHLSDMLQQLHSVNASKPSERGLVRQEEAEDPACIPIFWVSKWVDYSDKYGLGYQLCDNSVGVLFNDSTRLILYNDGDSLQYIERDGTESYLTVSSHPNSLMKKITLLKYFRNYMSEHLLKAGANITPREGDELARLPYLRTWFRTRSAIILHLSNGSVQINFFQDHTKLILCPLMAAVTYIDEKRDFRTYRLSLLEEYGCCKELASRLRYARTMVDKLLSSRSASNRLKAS
MBNL1-CUG inh: blocks human MBNL1 binding to CUG repeat RNA | AID 2675 | Q9NR56 | TR-FRET MBNL1-His/biotin-(CUG)12 binding, 665/545 ratio | 280,000 tested, 0.036% active | Potency, µM (series often up to 57.5 µM), for the others: top-dose activity change, negative = inhibition, hits mostly inhibitors; active = well fitted inhibition curve with a large enough effect in the signal ratio, with a control signal flat, not every such curve was filed as active; inconclusive = small, poorly fitted or top-dose-only effect, or effect the other way, or a change in a side signal; inactive = no such curve, though single readings can be large or run the other way; the % refers to the signal ratio; note: potency is the fitted concentration of half-maximal effect; % is set by controls: 0 for no effect and ±100 for the full control effect
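Ratiometric TR-FRET (665 over 545 nm, excitation 340 nm) tracks disruption of MBNL1-His/biotin-(CUG)12 complex after 60 min at room temperature, with compounds at 92 nM to 58 uM final.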
VDR inhibitor: inhibitors of human vitamin D receptor. P11473. VDR-SRC2-3 peptide fluorescence polarization, 2 h. Potency, µM, without a hit: max response, negative = inhibition, actives largely listed as inhibitors. 400,000 tested, 0.93% active. AID 504847; note: potency is the fitted concentration of half-maximal effect; % is set by controls: 0 for no effect and ±100 for the full control effect
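Inhibition of the VDR/SRC2-3 peptide interaction is quantified by fluorescence polarization. Compounds (23 nl, pintool) incubate with the reagents for 2 hours at ambient room temperature.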
hERG WT inh: blocks the wildtype human KCNH2 potassium channel; U2OS, BacMam KCNH2, thallium flux FluxOr; hits give low values; activity change, % at 1.84 µM; 340,000 tested, 0.37% active; Q12809;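 active = maximum activity change below -70%; inconclusive = maximum activity change between -70% and -50%; inactive = maximum activity change above -50%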; note: % is set by controls: 0 for no effect and ±100 for the full control effect
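U2OS cells transduced with wild-type KCNH2 virus are loaded with FluxOr dye for 45 min, and thallium flux is measured in kinetic reads before and after stimulation buffer. Rate constants are normalized to DMSO controls.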
* marks the source's active call; other numbers are inactive results; ? = inconclusive; / = no result shown. This is a sample that favours compounds with a hit; in the whole collection about 3.8% have one here. Unless noted, calls come from the whole dose curve; as a rule, active = well fitted curve in the direction sought with a large enough effect; inconclusive = small, poorly fitted or top-dose-only effect, or another doubt; inactive = no such curve, though single readings can be large; an effect the other way counts as inactive or inconclusive.

SMILES	CBFb RUNX1 block	KCNH2 3.1 block	PLK1 PBD inh	MBNL1-CUG inh	VDR inhibitor	hERG WT inh
C=C(C(=O)c1ccccc1)C(C)CC(=O)c1ccccc1 (stereo unspecified)	3%	-8	-8%	-4%	79µM*	13
Cc1cc2cc3c(cc2nc1SCc1ccc(C(=O)O)cc1)OCCO3	-2%	-4	30µM*	1%	-18%	5
CC1=C(c2ccc(C(C)C)cc2)S(=O)(=O)N=C1N1CCC(C(=O)NCCc2ccco2)CC1	/	/	/	/	5%	/
O=C(COc1ccc2ccccc2c1)NC1CC(=O)N(c2ccccc2)C1 (stereo unspecified)	/	/	/	/	-8%	/
COc1ccc(NC(=O)CC2C(=O)N(c3ccc(OC)cc3)C(=O)N2C(C)C)cc1 (stereo unspecified)	-1%	-82*	0%	-4%	5%	-30
CCOC(=O)c1ccc(NC(=O)CC2C(=O)N(c3ccc(F)cc3)C(=O)N2Cc2ccc3c(c2)OCO3)cc1 (stereo unspecified)	/	/	/	/	-11%	/
COc1ccc(-c2cc(C(F)(F)F)nc(-n3nc(C(F)(F)F)cc3C)n2)cc1	/	/	/	/	-5%	/
CNC(=S)N(Cc1ccco1)Cc1cc2cc3c(cc2[nH]c1=O)OCCO3	-4%	0	27µM*	10%	-22%	-2
Cc1cccc(N2CCN(c3nc4ccc(C(=O)c5ccccc5)cc4n4cnnc34)CC2C)c1 (stereo unspecified)	/	/	/	/	-6%	/
O=C(Nc1ccccc1N1CCN(C(=O)c2ccccc2)CC1)c1ccc(Cl)cc1	3%	-32	0%	-3%	8%	32
NC(=O)c1ccc(-n2nnnc2SCC(=O)Nc2ccc(N3CCOCC3)c(Cl)c2)cc1	4%	-1	24µM*	1%	5%	0
COc1ccc2c(C#CCCO)c(-c3ccc(S(C)(=O)=O)cc3)sc2c1	/	-3	27µM*	/	-8%	-7
Cc1cc(C)n(-c2nc3ccccc3nc2Nc2cccc(C)c2C)n1	/	/	/	/	11%	/
CC(=O)N1c2ccc(S(=O)(=O)NCC3CCC(C(=O)NC4CCCCC4C)CC3)cc2CC1C (stereo unspecified)	/	7	27µM*	-10%	-18%	2
Cc1c(NC(=O)c2cccc(F)c2)c(=O)n(-c2ccccc2)n1C	-7%	-109*	5%	0%	3%	-3
Oc1c(C(c2ccccn2)N2CCCCC2)cc(Cl)c2cccnc12 (stereo unspecified)	/	10	30µM*	16%	?	-3
Cc1cc(O)c(C=O)c2c1C(=O)Oc1c(C)c(O)c3c(c1O2)C(O)OC3=O (stereo unspecified)	-12%	/	/	/	6.3µM*	/
CCOC(=O)c1c(NC(=O)c2ccc(C)cc2)sc2c1CC(C)(C)OC2	15%	2	24µM*	0%	-21%	0
O=C(CSc1ccccn1)Nc1ccc2[nH]c(=O)[nH]c2c1	/	23	27µM*	/	-3%	0
O=S(=O)(c1ccccc1)N1CCC[C@@]2(CCN(c3ccccc3)C2)C1	/	/	/	/	32µM*	/
O=C1NN(c2ccccc2)C(=O)/C1=C\c1coc2ccc(O)cc2c1=O	-12%	3	?	7%	22µM*	1
Cc1cccc(N2CCN(C(c3ccccc3)c3nnc(-c4ccccc4Cl)o3)CC2)c1C (stereo unspecified)	/	/	/	/	-12%	/
O=[N+]([O-])c1ccccc1CN1CCN(Cc2ccc3ccccc3c2)CC1	/	-80*	1%	-2%	-16%	4
Cc1nn(-c2ccccc2)c2c1C(c1ccco1)C(C#N)=C(N)O2 (stereo unspecified)	-17%	-1	27µM*	?	-23%	0
CC(=O)C1=C(O)C(=O)N(Cc2cccnc2)C1c1ccc(O)cc1 (stereo unspecified)	-3%	28	27µM*	0%	-1%	-3
SMILES	CBFb RUNX1 block	KCNH2 3.1 block	PLK1 PBD inh	MBNL1-CUG inh	VDR inhibitor	hERG WT inh
Cc1c(CN2CCC(n3nccc3NC(=O)C3CC3)CC2)[nH]c2ccccc12	/	-74*	-5%	-6%	0%	-21
Cc1cccc(-c2nnc(C(C)Nc3cccc(C(=O)NC4CC4)c3)o2)c1 (stereo unspecified)	/	-73*	-6%	/	/	7
CCOC(=O)C1(C)NC(c2cccs2)C2C(=O)N(c3ccc(OC)cc3)C(=O)C21 (stereo unspecified)	-9%	22	3.4µM*	11%	32µM*	-19
Cc1ccc2cc(CN(Cc3ccco3)C(=S)NCC3CCCO3)c(=O)[nH]c2c1C (stereo unspecified)	-8%	-82*	-5%	1%	0%	-1
CCc1c(C)sc(NC(=O)c2cc(-c3ccco3)on2)c1C#N	3%	-5	27µM*	7%	?	-3
CCCCC1(C)NC(=S)N2N1C(=S)NC2(C)CCCC (stereo unspecified)	-3%	-4	0%	5%	79µM*	-3
CC(=O)c1cc(CN2CCN(Cc3ccc(C)cc3)C(CCO)C2)cs1 (stereo unspecified)	1%	-13	-9%	-9%	3%	53
C=CCNc1ncnc2c1cnn2-c1cccc(C)c1	12%	11	-25%	-10%	-18%	11
NS(=O)(=O)c1ccc(NC(=S)NCc2ccc(F)cc2)cc1	-2%	1	21µM*	-9%	?	5
COc1ccc(NC(=O)COC(=O)CCCC2=NS(=O)(=O)c3ccccc3N2)cc1	/	1	-15%	1%	-19%	-43
Cc1ccc(CNC(=O)C2CCC(=O)N(CCc3cccc(F)c3)C2)cc1 (stereo unspecified)	/	-84*	-8%	1%	-7%	-5
O=C(CSc1c2c(nc3cc(Cl)ccc13)CCCC2)NCCN1CCOCC1	-5%	13	-7%	11%	?	-12
C=C(C)Cn1c(SCC(=O)Nc2cccc(C)c2)nc2sc3c(c2c1=O)CCCC3	/	/	/	/	-30%	/
Cc1ccc(C(=O)Nc2cccc([N+](=O)[O-])c2)cc1S(=O)(=O)Nc1ccc(NC(=O)c2ccccc2)cc1	1%	3	4%	/	17%	0
CCn1c(=O)sc2cc(NS(=O)(=O)c3ccc(F)c(C)c3)ccc21	/	/	/	/	-1%	/
CC(=O)C1=C(O)C(=O)N(c2ccc(O)cc2)C1c1ccc([N+](=O)[O-])cc1 (stereo unspecified)	-1%	8	-14%	-3%	-8%	-7
COc1ccc(NC(=O)CCn2cnnn2)cc1	/	/	/	/	7%	/
CS(=O)(=O)NCCn1ccc2ccccc21	5%	-11	30µM*	7%	-11%	/
Cc1cc(C)n(-c2nc(NC(C)C)nc(NC(C)(C)C)n2)n1	/	/	/	/	-9%	/
COc1ccc(CC(=O)N[C@@H](C)C(=O)N2CCC3(CC2)NCCc2[nH]cnc23)cc1	/	1	-9%	2%	-8%	-10
COc1cccc(-n2ccnc2SCC(=O)Nc2cccc(C)c2C)c1	/	/	/	/	3%	/
CCN(CC)S(=O)(=O)c1ccc2c(c1)c(=O)c(C(=O)N1CCN(c3ccc(OC)cc3)CC1)cn2C	/	/	/	/	-25%	/
CCCCC(C)(O)C/C=C/[C@H]1[C@H](O)CC(=O)[C@@H]1CCCCCCC(=O)O (stereo partly specified)	2%	/	/	/	-1%	/
CC(=O)Nc1ccc(OCC(O)Cn2cccn2)cc1 (stereo unspecified)	/	-201*	-6%	-5%	-22%	-1

Compound activity from PubChem BioAssay.
